# Source: PubChem BioAssay AID2283312 (EPA ToxCast)
# Records with an inconclusive call do not appear. Activity calls are given as the source filed them. The calls were made as follows: active = hit-call score of the fitted dose curve at least 0.9, where 1 is the maximum; inconclusive = response in the unintended direction; inactive = score below 0.9.
# Biological target: rat Vasoactive Intestinal Peptide Receptor (VIP), Non-selective Binding, Vipr1 (gene 24875) (UniProt P30083)
# Assay: NVS_GPCR_rVIP_NonSelective: NovaScreen (NVS) G Protein-Coupled Receptor Assay for rat Vasoactive Intestinal Peptide Receptor (VIP), Non-selective Binding
# Procedure: NVS_GPCR_rVIP_NonSelective is a biochemical, single-readout assay that uses extracted gene-proteins from Rat forebrain membranes in a tissue-based cell-free assay. Measurements were taken 1 hour after chemical dosing in a 96-well plate.NVS_GPCR_rVIP_NonSelective is one of one assay component(s) measured or calculated from the NVS_GPCR_rVIP_NonSelective assay. It is designed to make measurements of radioligand binding, a form of binding reporter, as detected with scintillation counting signals by Filter-based radiodetection technology.Data from the assay component NVS_GPCR_rVIP_NonSelective was analyzed into 1 assay endpoint. This assay endpoint, NVS_GPCR_rVIP_NonSelective, was analyzed in the positive analysis fitting direction relative to DMSO as the negative control and baseline of activity. Using a type of binding reporter, loss-of-signal activity can be used to understand changes in the binding as they relate to the gene Vipr1. Furthermore, this assay endpoint can be referred to as a primary readout, because the performed assay has only produced 1 assay endpoint. To generalize the intended target to other relatable targets, this assay endpoint is annotated to the gpcr intended target family, where the subfamily is secretin receptor.
# Binding assays used specific radioligands (tritiated, iodinated) with non-radioactive competitive displacement ligands in agonist or antagonist protocols (as indicated) and various reference compounds and inhibitors to titrate specific binding to receptors and transporters. Most enzyme assays (CYPs, kinases, phosphatases, proteases, HDACs) used recombinant protein and specific substrates (fluorescence mostly, some colorimetric and radioactive) and inhibitors, followed by a biochemical separation of substrate and product. All assays for the biochemical HTS were initially run in duplicate at a single concentration (10 uM for CYP450 assays and 25 uM for all others). Assay-chemical combinations meeting a pre-defined threshold (e.g., 30% inhibition and other criteria defined below) were then run in singleton concentration-response format with maximum concentration of 20 uM for CYPs and 50 uM for all others. Each assay was run with positive and negative controls, and concurrent controls on every plate. The follow-up (secondary) screen tested active chemical-pairs in concentration series, as well as a few additional assays not tested in the primary screen, some selected negative inactives, and several cases re-run in the concentration series for confirmatory purposes.
# Sequence of rat Vasoactive Intestinal Peptide Receptor (VIP), Non-selective Binding, Vipr1 (gene 24875) (P30083 whole entry, looked up): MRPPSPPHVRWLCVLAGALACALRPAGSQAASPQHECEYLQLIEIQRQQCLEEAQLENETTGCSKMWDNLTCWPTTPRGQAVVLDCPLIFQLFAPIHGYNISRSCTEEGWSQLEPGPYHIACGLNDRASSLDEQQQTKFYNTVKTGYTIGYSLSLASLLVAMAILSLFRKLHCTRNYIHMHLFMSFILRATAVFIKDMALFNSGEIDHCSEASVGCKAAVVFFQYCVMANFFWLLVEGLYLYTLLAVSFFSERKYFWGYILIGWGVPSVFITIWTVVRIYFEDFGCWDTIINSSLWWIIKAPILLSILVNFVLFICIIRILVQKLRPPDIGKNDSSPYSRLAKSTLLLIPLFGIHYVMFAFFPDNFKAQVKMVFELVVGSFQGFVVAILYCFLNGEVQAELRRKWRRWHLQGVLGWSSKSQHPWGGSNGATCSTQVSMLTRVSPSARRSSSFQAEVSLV
Compound,outcome,AC50
NCc1cccc(C2CCN(C(=O)c3ccc(C#Cc4ccccc4F)o3)CC2)c1,inactive,
O=C(N[C@@H](c1ccccc1)[C@@H]1CCCCN1)c1cccc(C(F)(F)F)c1Cl,inactive,
CN(C)C(=O)C1(N2CCCCC2)CCN(CC[C@@]2(c3ccc(Cl)c(Cl)c3)CN(C(=O)c3ccccc3)CCO2)CC1,inactive,
CCOC(=O)O[C@H](C)OC(=O)c1ccc2c(c1)cc(C(=O)NC1CCN(C(C)C)CC1)n2Cc1cc(-c2ccc(Cl)s2)on1,,23.6 µM (active)
COCC(C)OCC(C)OCC(C)O (stereo not given),inactive,
O=C(NO)C1(NS(=O)(=O)c2ccc(Oc3ccc(F)cc3)cc2)CCOCC1,inactive,
CC(=O)NC1(c2cccc(F)c2)CCN(CC[C@@]2(c3ccc(Cl)c(Cl)c3)CN(c3ccccc3)C(=O)CO2)CC1,inactive,
CCCCCCCCCC,inactive,
c1ccc(Nc2ccccc2)cc1,inactive,
CC(C)(c1ccc(O)cc1)c1ccc(O)cc1,inactive,
